Laboratory results taken from ChEMBL document CHEMBL1961873, “Compounds: GSK PKIS; Assays: Nanosyn kinase panel” (2012).

Legend:
[1] = tested on: Tyrosine-protein kinase ABL1 (Homo sapiens), P00519 [T315I]; conditions: at 1 µM
[2] = tested on: Tyrosine-protein kinase ABL1 (Homo sapiens), P00519 [Y253F]; conditions: at 0.1 µM
[3] = tested on: Tyrosine-protein kinase ABL1 (Homo sapiens), P00519 [Y253F]; conditions: at 1 µM
[4] = biological target: Tyrosine-protein kinase ABL1 (Homo sapiens) (UniProt P00519); conditions: at 0.1 µM
[5] = biological target: Tyrosine-protein kinase ABL1 (Homo sapiens) (UniProt P00519); conditions: at 1 µM
[6] = biological target: ALK tyrosine kinase receptor (Homo sapiens) (UniProt Q9UM73); conditions: at 0.1 µM
[7] = biological target: ALK tyrosine kinase receptor (Homo sapiens) (UniProt Q9UM73); conditions: at 1 µM
[8] = biological target: Tyrosine-protein kinase ABL2 (Homo sapiens) (UniProt P42684); conditions: at 0.1 µM
[9] = biological target: Tyrosine-protein kinase ABL2 (Homo sapiens) (UniProt P42684); conditions: at 1 µM
[10] = biological target: Tyrosine-protein kinase receptor UFO (Homo sapiens) (UniProt P30530); conditions: at 0.1 µM
[11] = biological target: Tyrosine-protein kinase receptor UFO (Homo sapiens) (UniProt P30530); conditions: at 1 µM
[12] = biological target: Tyrosine-protein kinase Blk (Homo sapiens) (UniProt P51451); conditions: at 0.1 µM
[13] = biological target: Tyrosine-protein kinase Blk (Homo sapiens) (UniProt P51451); conditions: at 1 µM
[14] = biological target: T1, Cytoplasmic tyrosine-protein kinase BMX (Homo sapiens) (UniProt P51813); conditions: at 0.1 µM
T1 sequence (whole entry): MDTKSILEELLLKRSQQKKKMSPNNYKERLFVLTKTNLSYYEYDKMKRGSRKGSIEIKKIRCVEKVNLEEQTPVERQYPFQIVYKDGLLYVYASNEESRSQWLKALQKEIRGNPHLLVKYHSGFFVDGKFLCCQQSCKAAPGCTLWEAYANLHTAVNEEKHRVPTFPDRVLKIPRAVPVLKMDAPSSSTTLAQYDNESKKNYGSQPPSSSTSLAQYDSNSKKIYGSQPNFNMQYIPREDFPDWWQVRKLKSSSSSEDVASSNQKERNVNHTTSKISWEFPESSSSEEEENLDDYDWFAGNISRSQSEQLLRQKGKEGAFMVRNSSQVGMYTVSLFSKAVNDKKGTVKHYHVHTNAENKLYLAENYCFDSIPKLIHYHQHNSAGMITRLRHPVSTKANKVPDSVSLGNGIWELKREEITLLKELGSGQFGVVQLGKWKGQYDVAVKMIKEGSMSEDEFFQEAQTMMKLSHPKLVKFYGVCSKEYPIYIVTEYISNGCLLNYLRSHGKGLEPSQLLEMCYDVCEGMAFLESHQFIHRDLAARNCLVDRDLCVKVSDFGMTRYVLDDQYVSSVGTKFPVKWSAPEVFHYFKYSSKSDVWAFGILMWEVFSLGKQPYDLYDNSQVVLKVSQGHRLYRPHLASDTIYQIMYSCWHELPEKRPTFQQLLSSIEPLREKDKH

[15] = biological target: T1, Cytoplasmic tyrosine-protein kinase BMX (Homo sapiens); conditions: at 1 µM
[16] = biological target: Protein-tyrosine kinase 6 (Homo sapiens) (UniProt Q13882); conditions: at 0.1 µM
[17] = biological target: Protein-tyrosine kinase 6 (Homo sapiens) (UniProt Q13882); conditions: at 1 µM
[18] = biological target: Tyrosine-protein kinase BTK (Homo sapiens) (UniProt Q06187); conditions: at 0.1 µM
[19] = biological target: Tyrosine-protein kinase BTK (Homo sapiens) (UniProt Q06187); conditions: at 1 µM
[20] = biological target: Tyrosine-protein kinase CSK (Homo sapiens) (UniProt P41240); conditions: at 0.1 µM;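 also: value given is the averaged percent inhibition of CSK kinase activity, from the GSK PKIS kinase inhibitor set screening panel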
Tyrosine-protein kinase CSK (Homo sapiens), sequence (P41240 2-450 limits assumed): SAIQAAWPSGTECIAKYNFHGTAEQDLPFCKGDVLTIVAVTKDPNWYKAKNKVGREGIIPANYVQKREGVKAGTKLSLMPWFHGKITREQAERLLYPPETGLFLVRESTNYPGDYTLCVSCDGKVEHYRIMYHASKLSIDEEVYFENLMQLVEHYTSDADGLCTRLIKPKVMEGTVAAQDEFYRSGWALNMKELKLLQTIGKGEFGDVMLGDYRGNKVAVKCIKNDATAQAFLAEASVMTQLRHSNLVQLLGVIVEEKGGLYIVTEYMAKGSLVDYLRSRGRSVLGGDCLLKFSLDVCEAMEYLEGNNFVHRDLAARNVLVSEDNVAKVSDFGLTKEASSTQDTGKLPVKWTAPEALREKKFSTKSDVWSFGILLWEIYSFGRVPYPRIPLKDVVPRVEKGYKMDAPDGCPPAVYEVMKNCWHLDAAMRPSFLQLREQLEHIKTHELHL

Protein-tyrosine kinase 6 (Homo sapiens), sequence (Q13882 whole entry, looked up): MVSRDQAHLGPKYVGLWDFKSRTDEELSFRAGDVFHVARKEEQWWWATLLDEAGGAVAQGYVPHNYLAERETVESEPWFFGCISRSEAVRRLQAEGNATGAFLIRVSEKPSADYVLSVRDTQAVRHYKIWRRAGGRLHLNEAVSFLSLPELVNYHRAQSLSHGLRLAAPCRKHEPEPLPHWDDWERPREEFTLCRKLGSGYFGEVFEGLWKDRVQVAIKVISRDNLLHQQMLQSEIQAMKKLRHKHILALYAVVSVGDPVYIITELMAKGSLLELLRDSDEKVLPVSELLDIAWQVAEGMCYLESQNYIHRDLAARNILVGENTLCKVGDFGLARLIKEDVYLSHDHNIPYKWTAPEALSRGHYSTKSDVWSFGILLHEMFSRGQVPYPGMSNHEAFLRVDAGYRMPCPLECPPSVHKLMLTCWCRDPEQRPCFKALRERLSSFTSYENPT
Tyrosine-protein kinase Blk (Homo sapiens), sequence (P51451 2-505 limits assumed): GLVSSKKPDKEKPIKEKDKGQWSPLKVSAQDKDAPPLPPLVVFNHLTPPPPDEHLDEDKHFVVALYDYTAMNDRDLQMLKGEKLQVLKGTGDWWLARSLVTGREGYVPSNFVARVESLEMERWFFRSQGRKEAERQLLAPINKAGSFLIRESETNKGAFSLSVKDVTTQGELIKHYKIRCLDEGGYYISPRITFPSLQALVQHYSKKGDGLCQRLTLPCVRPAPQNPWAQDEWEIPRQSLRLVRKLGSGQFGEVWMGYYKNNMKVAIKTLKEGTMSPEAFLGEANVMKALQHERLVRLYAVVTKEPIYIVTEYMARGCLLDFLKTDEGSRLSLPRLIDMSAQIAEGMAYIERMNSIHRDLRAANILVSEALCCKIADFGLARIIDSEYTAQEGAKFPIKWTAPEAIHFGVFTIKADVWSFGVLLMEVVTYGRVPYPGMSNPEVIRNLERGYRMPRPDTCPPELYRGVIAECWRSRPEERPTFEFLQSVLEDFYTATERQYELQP
Tyrosine-protein kinase receptor UFO (Homo sapiens), sequence (P30530 whole entry): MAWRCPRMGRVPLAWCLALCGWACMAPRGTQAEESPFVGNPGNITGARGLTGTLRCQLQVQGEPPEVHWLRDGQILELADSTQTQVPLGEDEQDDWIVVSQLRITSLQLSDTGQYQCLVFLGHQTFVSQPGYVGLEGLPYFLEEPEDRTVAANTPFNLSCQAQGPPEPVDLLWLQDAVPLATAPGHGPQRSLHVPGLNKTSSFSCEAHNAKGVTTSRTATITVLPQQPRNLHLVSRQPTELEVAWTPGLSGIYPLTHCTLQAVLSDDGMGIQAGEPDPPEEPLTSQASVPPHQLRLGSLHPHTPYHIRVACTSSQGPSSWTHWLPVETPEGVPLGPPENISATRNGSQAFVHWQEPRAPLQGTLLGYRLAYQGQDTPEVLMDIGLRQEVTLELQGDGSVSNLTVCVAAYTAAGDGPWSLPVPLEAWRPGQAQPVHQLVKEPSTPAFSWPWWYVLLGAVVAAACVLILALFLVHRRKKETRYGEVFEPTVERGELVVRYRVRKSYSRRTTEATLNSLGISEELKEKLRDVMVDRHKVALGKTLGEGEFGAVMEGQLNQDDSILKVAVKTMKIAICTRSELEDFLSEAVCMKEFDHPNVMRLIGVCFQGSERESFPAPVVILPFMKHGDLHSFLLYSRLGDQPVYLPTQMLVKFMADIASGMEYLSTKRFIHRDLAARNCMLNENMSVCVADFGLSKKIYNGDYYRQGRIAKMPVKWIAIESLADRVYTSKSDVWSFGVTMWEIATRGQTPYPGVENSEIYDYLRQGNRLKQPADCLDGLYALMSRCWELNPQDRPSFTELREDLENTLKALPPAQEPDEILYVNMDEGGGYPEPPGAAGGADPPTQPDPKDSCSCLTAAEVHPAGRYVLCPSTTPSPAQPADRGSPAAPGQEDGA
ALK tyrosine kinase receptor (Homo sapiens), sequence (Q9UM73 19-1620 limits assumed): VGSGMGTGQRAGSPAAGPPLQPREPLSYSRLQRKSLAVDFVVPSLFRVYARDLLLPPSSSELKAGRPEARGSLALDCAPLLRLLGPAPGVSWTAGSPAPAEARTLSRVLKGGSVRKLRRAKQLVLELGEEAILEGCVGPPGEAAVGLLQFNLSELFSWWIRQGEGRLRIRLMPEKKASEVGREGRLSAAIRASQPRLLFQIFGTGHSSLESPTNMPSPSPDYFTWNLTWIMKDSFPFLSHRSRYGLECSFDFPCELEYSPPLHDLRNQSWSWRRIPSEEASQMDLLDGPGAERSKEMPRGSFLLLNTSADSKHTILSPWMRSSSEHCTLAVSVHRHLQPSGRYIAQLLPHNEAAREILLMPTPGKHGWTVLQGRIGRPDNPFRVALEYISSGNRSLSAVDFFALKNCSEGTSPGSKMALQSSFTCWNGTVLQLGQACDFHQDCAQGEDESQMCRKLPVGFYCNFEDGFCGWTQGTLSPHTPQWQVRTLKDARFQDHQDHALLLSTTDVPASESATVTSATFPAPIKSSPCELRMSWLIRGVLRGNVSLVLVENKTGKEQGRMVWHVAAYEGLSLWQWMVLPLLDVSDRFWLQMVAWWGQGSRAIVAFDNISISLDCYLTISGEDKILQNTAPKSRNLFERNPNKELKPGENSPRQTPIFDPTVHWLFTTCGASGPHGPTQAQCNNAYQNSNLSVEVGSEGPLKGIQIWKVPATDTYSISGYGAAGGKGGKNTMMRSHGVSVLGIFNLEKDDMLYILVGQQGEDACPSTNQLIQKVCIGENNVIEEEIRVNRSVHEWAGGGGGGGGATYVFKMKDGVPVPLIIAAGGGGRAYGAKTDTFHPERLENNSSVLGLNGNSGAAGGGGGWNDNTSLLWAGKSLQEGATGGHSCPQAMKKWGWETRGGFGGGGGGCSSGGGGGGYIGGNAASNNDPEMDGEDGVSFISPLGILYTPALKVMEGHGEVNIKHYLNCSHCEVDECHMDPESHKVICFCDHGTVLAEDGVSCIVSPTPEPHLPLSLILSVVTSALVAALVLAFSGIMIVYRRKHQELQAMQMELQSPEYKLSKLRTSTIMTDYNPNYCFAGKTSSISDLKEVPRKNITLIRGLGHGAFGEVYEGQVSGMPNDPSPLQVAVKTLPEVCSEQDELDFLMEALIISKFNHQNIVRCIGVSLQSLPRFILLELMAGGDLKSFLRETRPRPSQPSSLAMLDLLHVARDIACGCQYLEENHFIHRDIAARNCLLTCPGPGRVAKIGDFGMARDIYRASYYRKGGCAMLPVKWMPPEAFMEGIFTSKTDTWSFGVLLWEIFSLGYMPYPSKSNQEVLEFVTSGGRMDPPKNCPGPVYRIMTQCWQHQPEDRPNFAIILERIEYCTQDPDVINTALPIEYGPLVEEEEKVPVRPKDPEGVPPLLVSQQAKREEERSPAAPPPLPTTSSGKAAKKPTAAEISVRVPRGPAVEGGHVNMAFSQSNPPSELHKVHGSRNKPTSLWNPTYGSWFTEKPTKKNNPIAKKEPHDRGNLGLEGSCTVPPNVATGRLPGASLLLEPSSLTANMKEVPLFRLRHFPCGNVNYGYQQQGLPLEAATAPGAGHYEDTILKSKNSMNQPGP
Tyrosine-protein kinase ABL2 (Homo sapiens), sequence (P42684 whole entry): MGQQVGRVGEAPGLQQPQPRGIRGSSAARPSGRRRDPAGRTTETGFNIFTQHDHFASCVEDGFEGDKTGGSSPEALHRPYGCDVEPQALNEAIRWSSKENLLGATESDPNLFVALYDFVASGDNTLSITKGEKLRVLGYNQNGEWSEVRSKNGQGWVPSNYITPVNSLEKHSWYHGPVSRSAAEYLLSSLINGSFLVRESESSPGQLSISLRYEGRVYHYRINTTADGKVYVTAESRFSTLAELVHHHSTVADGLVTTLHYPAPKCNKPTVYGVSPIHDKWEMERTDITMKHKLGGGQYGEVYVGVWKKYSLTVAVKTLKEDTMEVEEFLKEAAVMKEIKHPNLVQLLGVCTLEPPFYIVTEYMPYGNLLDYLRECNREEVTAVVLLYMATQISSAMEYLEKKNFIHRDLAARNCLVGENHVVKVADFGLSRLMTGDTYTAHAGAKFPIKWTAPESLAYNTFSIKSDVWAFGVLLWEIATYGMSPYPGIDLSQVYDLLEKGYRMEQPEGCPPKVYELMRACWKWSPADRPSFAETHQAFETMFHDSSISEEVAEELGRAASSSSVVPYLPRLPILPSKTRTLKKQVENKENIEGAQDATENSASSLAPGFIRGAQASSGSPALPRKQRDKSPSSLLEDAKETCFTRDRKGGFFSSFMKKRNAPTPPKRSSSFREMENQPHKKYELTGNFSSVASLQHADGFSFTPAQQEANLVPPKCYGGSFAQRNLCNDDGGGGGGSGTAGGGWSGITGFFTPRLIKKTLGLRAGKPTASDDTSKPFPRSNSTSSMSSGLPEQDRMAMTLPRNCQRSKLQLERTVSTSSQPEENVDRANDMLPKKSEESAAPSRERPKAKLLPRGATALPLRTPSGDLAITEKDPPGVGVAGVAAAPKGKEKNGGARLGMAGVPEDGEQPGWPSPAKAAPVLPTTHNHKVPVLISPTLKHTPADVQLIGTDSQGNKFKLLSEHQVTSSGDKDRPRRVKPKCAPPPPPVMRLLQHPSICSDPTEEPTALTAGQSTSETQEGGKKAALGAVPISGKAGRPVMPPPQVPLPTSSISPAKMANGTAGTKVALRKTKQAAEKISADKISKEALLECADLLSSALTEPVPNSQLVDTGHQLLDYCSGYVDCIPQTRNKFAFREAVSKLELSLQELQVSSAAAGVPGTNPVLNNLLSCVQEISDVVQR

SMILES | inhibition [1] [%] | inhibition [2] [%] | inhibition [3] [%] | inhibition [4] [%] | inhibition [5] [%] | inhibition [6] [%] | inhibition [7] [%] | inhibition [8] [%] | inhibition [9] [%] | inhibition [10] [%] | inhibition [11] [%] | inhibition [12] [%] | inhibition [13] [%] | inhibition [14] [%] | inhibition [15] [%] | inhibition [16] [%] | inhibition [17] [%] | inhibition [18] [%] | inhibition [19] [%] | inhibition [20] [%]
Cc1nnc(-c2ccc(C)c(-c3ccc(C(=O)NCc4ccc(Cl)cc4)cc3)c2)o1 | 3.98 | 3.1 | 5.29 | -2.31 | 1.59 | -1.04 | 0.41 | -0.31 | 2.57 | -5.93 | -7.1 | -0.28 | 0.7 | 2.05 | 1.64 | 2.2 | 6.8 | -1.06 | -4.02 | 3.38
COc1cc(C)c(N(C)C(=O)CN(C)C)cc1Nc1nc(Nc2cccc(F)c2C(N)=O)c2cc[nH]c2n1 | -0.05 | 2.02 | 1.33 | 0.32 | 0.22 | 22.4 | 69.9 | -2.32 | -3.83 | -0.45 | 3.71 | -3.28 | -1.84 | -1.82 | 2.46 | 0.54 | 1.53 | -1.73 | -2.02 | 1.1
COc1cc2ncn(-c3cc(OCc4ccccc4C(F)(F)F)c(C(C)=O)s3)c2cc1OC | 4.77 | 3.33 | 4.29 | 5.34 | 10.7 | 2.65 | 3.72 | 6.5 | 10.4 | -3.01 | -1.92 | 3.79 | 4.29 | 4.87 | 2.58 | -3.46 | 3.98 | 1.17 | 1.75 | 0.53
COc1ccc(C2=C(N3CCc4ccccc43)C(=O)NC2=O)cc1 | 6.11 | 5.42 | 3.01 | 5.83 | 9.91 | 1.29 | 5.62 | 6.76 | 12.3 | -5.65 | -4.91 | 3.71 | 2.94 | -1.14 | 5.15 | 6 | 5.72 | 1.91 | 0.84 | 7.99
CN(C)CCOc1ccc(-c2cc(-c3ccc4c(c3)CCC4=NO)c(-c3ccncc3)o2)cc1 | 19.4 | 2.44 | 22.1 | 2.01 | 20.3 | -1.95 | -0.08 | 2.43 | 18.6 | 1.32 | 2.27 | -0.19 | 6.21 | -1.43 | 1.43 | 1.76 | 15 | 0.42 | 2.57 | -2.53
CCc1ccc(Oc2nccc(-c3c(-c4ccc(F)cc4)ncn3C3CCNCC3)n2)cc1 | 3.78 | 1.61 | 2.53 | 5.79 | 6.61 | 1.79 | 2.02 | 2.69 | 5.01 | -2.27 | -3.44 | 2.31 | 4.68 | 5.07 | 6.03 | 2.72 | 2.5 | -0.17 | 0.53 | -0.21
Fc1ccc(-c2ncn(C3CCNCC3)c2-c2ccnc(Oc3ccc4c(c3)OCO4)n2)cc1 | 3.48 | 4.71 | 4.75 | 5.17 | 9.1 | 4.91 | 6.26 | 5.06 | 9 | -7.21 | -5.79 | 4.26 | 5.32 | 5.5 | 5.87 | 4.19 | 5.5 | -0.46 | 0.77 | 3.85
COc1cc(Nc2ncc(-c3ccccc3)o2)cc(OC)c1OC | 22.3 | 16.7 | 69.2 | 7.54 | 52.3 | -2.74 | -0.68 | 9.54 | 52.1 | -0.73 | -1.68 | 4.17 | 41.1 | 2.78 | 8.49 | 0.16 | 4.16 | -0.88 | 0.25 | -1.07
NC(=O)c1cc(-c2ccncc2)cc(-c2ccccc2)c1N | 3.04 | 8.23 | 40.8 | 7.61 | 40.2 | 3.8 | 5.19 | 6.19 | 54.2 | -7.51 | -6.8 | 3.86 | 17.5 | 11.8 | 49.6 | 5.89 | 36.9 | 1.6 | 11.8 | 5.98
CS(=O)(=O)CCNCc1cc(-c2cc3c(Nc4ccc(OCc5cccc(F)c5)c(Cl)c4)ncnc3s2)cs1 | 4.55 | 2.36 | 4.31 | 3.45 | 6.21 | 2.96 | 4.5 | 2.95 | 6.38 | -7.56 | -6.81 | 2.61 | 5.05 | 3.9 | 7.31 | 1.27 | 5.98 | -1.08 | 0.76 | 1.58
O=C(Nc1ccc(Oc2ccc3[nH]c(NC(=O)c4ccccc4)nc3c2)cc1)Nc1cc(C(F)(F)F)ccc1F | 83 | 10.8 | 51.8 | 16.2 | 62.3 | 3.09 | 6.42 | 25.1 | 65.9 | -3.01 | 19.2 | 2.56 | 4.59 | 1.13 | 2.54 | 3.52 | 8.39 | 0.7 | 3.03 | 2.64
C[C@@H](Oc1cc(-n2cnc3ccc(OCC4CCN(C)CC4)cc32)sc1C(N)=O)c1ccccc1Cl | 9.89 | 2.53 | 11 | 5.81 | 14 | 8.57 | 24.5 | 8.53 | 12.4 | -5.23 | 3.11 | 2.92 | 10.4 | 0.11 | 2.71 | 5.93 | 6.07 | 0 | 0.95 | 5.15
COc1ccc2cc(-c3c(-c4ccncc4)nc(-c4ccc(S(C)(=O)=O)cc4C)n3C)ccc2c1 | 42.6 | 4.62 | 18 | 2.92 | 13.5 | 2.91 | 6.27 | 2.97 | 11.7 | -5.68 | -4.46 | 3.03 | 7.1 | 5.32 | 3.88 | 29 | 85 | -2.49 | 0.28 | 3.76
